# Source: PubChem (National Center for Advancing Translational Sciences (NCATS))
# Hits are enriched below; roughly 5.5% of the tested compounds scored in any of these assays.
# RORg inh – blocks mouse ROR gamma transcriptional activity; P51450; Drosophila S2 Gal4-RORgamma UAS-luciferase reporter, 20 h; Potency, µM (titrated, usually from 53.6 µM), for the others: at the highest dose activity change, negative = inhibition, most hits filed as inhibitors; 5.4% of 310,000 active; AID 2551; also: potency is read from the fitted curve at half-maximal effect; % is scaled to controls: 0 for no effect and ±100 for the full control effect; nearly all actives have a fitted effect of over 60% in size
# Target sequence (P51450 whole entry, looked up, the tested form may be a part): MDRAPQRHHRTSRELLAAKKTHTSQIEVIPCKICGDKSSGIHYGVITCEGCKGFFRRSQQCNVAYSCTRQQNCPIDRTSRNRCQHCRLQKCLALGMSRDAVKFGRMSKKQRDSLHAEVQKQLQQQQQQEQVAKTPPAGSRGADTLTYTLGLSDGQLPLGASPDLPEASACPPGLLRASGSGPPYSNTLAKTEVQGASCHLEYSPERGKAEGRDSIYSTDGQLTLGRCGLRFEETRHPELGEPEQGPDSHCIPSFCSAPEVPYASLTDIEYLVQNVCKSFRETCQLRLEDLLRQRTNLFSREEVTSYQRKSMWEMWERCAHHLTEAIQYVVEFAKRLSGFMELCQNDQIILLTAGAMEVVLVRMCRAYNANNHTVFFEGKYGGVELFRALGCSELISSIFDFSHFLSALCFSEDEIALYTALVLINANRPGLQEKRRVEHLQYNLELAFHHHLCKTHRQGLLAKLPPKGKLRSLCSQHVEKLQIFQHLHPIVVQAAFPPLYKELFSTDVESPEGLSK
#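 In this cell-based reporter format, copper sulfate (700 uM final) drives Gal4–ROR gamma fusion expression from a metallothionein promoter in Drosophila Schneider cells; compounds preincubated 1 hr, reporter read after 20 hr at ambient temperature.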
# Six1-Eya2 blk – inhibitors of human Six1/Eya2 interaction; activity change, % (no concentration beside the values); 0.56% of 360,000 active; AlphaScreen GST-Six1/His-Eya2 binding, biochemical; stronger effect = lower value; AID 651725; Q15475+O00167; in the data active = activity change below about -65%; inconclusive = mostly about -30% to -63%; also: % is scaled to controls: 0 for no effect and ±100 for the full control effect
#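 Six1/Eya2 binding was read as AlphaScreen signal after compounds were pinned into GST-Six1 plus His-tagged Eya2 (5X stock 250/500 nM) in pH 8.0 Tris/NaCl/TCEP buffer, beads added, then incubated 1 h, 37 C, dark.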
# MBNL1-CUG inh – MBNL1-poly(CUG) RNA binding inhibition; Q9NR56; TR-FRET MBNL1-His/biotin-(CUG)12 binding, 665/545 ratio; Potency, µM (top dose mostly 57.5 µM), for inactives: at the highest dose activity change, negative = inhibition, actives largely listed as inhibitors; 0.036% of 280,000 active; AID 2675; active = well fitted inhibition curve with a large enough effect in the signal ratio, with a control signal flat, not every such curve was filed as active; inconclusive = small, poorly fitted or top-dose-only effect, or effect the other way, or a change in a side signal; inactive = no such curve, though single readings can be large or run the other way; the % refers to the signal ratio; also: potency is read from the fitted curve at half-maximal effect; % is scaled to controls: 0 for no effect and ±100 for the full control effect
#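 TR-FRET between His-tagged MBNL1 and biotin-(CUG)12 RNA, detected with Tb anti-His antibody (0.055 ng/ul) and streptavidin-XL665 (5 nM), 60 min at room temperature. Compounds titrated 92 nM to 58 uM; 665/545 nm ratio normalized to buffer and complex controls.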
# CBFb-RUNX1 inh – blocks binding between human CBF-beta and RUNX1 | Q01196+Q13951 | AlphaScreen CBFb-His/RUNX1-biotin binding, biochemical | Potency, µM (doses to about 59.8 µM), for inactives: at the highest dose activity, negative = inhibition, usual class: inhibitors | 230,000 tested, under 10 active; also: % of control where 0% means no effect
#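 Room-temperature protein-protein interaction test with 30 nM each of His-tagged CBF-beta and biotinylated RUNX1, 15 min with compound, then 90 min with nickel plus streptavidin beads. Signal read in AlphaScreen mode.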
# Gal4-VP16 FLuc – Gal4-VP16 reporter inhibition counter-screen; Drosophila S2 Gal4-VP16 UAS-luciferase, luminescence, 20 h; Potency, µM (titrated, usually from 53.6 µM), for inactives: top-dose activity, negative = inhibition, most hits filed as inhibitors; 3.5% of 310,000 active; AID 2546;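 also: Gal4-VP16 expression switched on by copper sulfate through the metallothionein promoter; potency is read from the fitted curve at half-maximal effect; % is scaled to controls: 0 for no effect and ±100 for the full control effect; nearly all actives have a fitted effect of over 50% in size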
# CtBP-E1A inh – CtBP/E1A binding inhibition; AlphaScreen GST-E1A/His-CtBP binding, 1536-well; stronger effect = lower value; activity change, % (concentration not given with the values); 0.49% of 340,000 active; AID 651724; in the data active = activity change below about -65%; inconclusive = mostly about -30% to -63%; also: % is scaled to controls: 0 for no effect and ±100 for the full control effect
#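 Protein mix (5X: 125 nM each GST-E1A, His-CtBP) was incubated with pinned compound 2 h at 37 deg C in dark, in 50 mM Tris pH 8.0 buffer with 300 mM NaCl. Glutathione donor and nickel acceptor beads followed; AlphaScreen signal read after 1 h.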
# * marks the source's active call; other numbers are inactive results; ? = inconclusive; nt = no result shown; [ ] = dose if it differs, or a comment. Unless noted, calls follow the shape of the dose curve; as a rule, active = well fitted curve in the direction sought with a large enough effect; inconclusive = small, poorly fitted or top-dose-only effect, or another doubt; inactive = no such curve, though single readings can be large; an effect the other way counts as inactive or inconclusive.
SMILES,RORg inh,Six1-Eya2 blk,MBNL1-CUG inh,CBFb-RUNX1 inh,Gal4-VP16 FLuc,CtBP-E1A inh
Cc1ccc(S(=O)(=O)NC[C@H]2O[C@@H](n3cnc4c(N)ncnc43)[C@H](O)[C@@H]2O)cc1,nt,3,nt,nt,nt,10
CCCCC(=O)N1C/C=C\C(c2ccc(OC)cc2)N(Cc2ccc(F)cc2)C(=O)C1Cc1ccccc1 (configuration not stated),?,nt,nt,13%,?,nt
CCOc1cc(NC(=S)Nc2cccc(OC)c2)c(OCC)cc1NC(=O)c1ccc(C)cc1,7.9µM*,-20,4%,-5%,16µM*,-17
O=C(CN1c2ccccc2Sc2ccccc21)NNC(=S)Nc1ccc(Cl)cc1Cl,13µM*,-13,0%,-5%,?,-2
Cc1cc(C)c(NC(=S)NCC2CCN(C(C)c3ccccc3)C2)c(C)c1 (configuration not stated),7.9µM*,-13,-11%,0%,?,-6
O=c1[nH]sc2ccccc12,0.4µM*,4,nt,0%,3.5µM*,4
CCCCN(Cc1nc2ccccc2c(=O)[nH]1)C(=O)c1nn(C)c(=O)c2ccccc12,nt,6,nt,nt,nt,4
COC(=O)C(CO)Nc1ncnc2onc(-c3ccc(F)cc3)c12 (configuration not stated),-7%,3,3%,nt,4%,6
Cc1cc(/C=N/n2c(COc3ccccc3)nc3ccccc3c2=O)c(O)c([N+](=O)[O-])c1,?,-88*,6%,nt,?,-80*
N#Cc1cccnc1N1CCN(C(=O)c2cccs2)CC1,-3%,1,0%,nt,1%,-2
N#Cc1ccc(C(S(=O)(=O)Cc2ccccc2)S(=O)(=O)Cc2ccccc2)cc1,nt,-2,nt,nt,nt,1
COn1c2c(c3c4nonc4ccc31)CCCC2,16%,6,?,?,13%,19
COc1ccc(/C=N/Nc2nc(Nc3ccccc3)nc(N3CCCC3)n2)cc1,2.8µM*,3,0%,-10%,-6%,-22
O=C(Nc1nnc(-c2ccco2)o1)c1ccc(Cl)s1,2µM*,-2,6%,nt,0.63µM*,-10
CCc1ccc2[nH]c3nc(N/N=C/c4ccc(O)cc4O)nnc3c2c1,-37%[1.91 µM],?,9%,nt,-9%,-81*
COc1ccc(C(=O)NCC(=O)c2ccccc2)cc1,10µM*,7,-3%,nt,-27%,nt
CCOc1ccccc1/C=N/NC(=O)c1cccc(S(=O)(=O)N(CC)CC)c1,-25%,-12,4%,-4%,14%,-17
O=C(COC(=O)c1ccc([N+](=O)[O-])o1)Nc1ccc(F)cc1,nt,4,nt,nt,nt,nt
Cc1cc(/C=N/NC(=O)c2cccc(N(C)C)c2)c(C)n1-c1cc(C(=O)O)cc(C(=O)O)c1,-14%,-67*,-9%,?,8%,?
N#Cc1c(N)nc(SCc2ccccn2)c(C#N)c1-c1cccs1,13µM*,-26,-5%,2%,-15%,?
O=C(Cc1csc(-c2cccc(F)c2)n1)Nc1cccc(S(=O)(=O)NC2=NCCC2)c1,nt,-7,nt,nt,nt,1
CC(=O)Nc1ccc(S(=O)(=O)Nc2ccc3c(c2)OCCO3)cc1Cl,?,7,5%,5%,13µM*,6
CCn1cc(/C=N\NC(=O)c2ccc(Cl)cc2)cn1,11µM*,-3,9%,-3%,-8%,-3
O=C1CC2(CCCC2)C(=O)N1CN1CCN(S(=O)(=O)c2cc(F)ccc2F)CC1,nt,6,nt,nt,nt,3
CCCOC1CCCN(C(=O)c2ccc(OC)c(OC3CCN(C(C)C)CC3)c2)C1 (configuration not stated),-1%,5,-3%,nt,1%,1
SMILES,RORg inh,Six1-Eya2 blk,MBNL1-CUG inh,CBFb-RUNX1 inh,Gal4-VP16 FLuc,CtBP-E1A inh
O=C(CCCn1c(=S)[nH]c2ccccc2c1=O)N1CCCCC1,?,1,2%,7%,?,0
Cn1/c(=N/N=C/c2ccccn2)sc2ccccc21,10µM*,-3,?,-8%,?,-3
O=C(CSc1n[nH]c(-c2cccnc2)n1)OC1CCCCC1,20%,21,-17%,6%,-2%,8
O=C(NN=Cc1cc(Cl)ccc1[N+](=O)[O-])c1cccc2ccccc12,nt,-4,nt,nt,nt,1
CCC(c1nnc(SCC(=O)Nc2nnc(-c3ccccc3)o2)n1Cc1ccccc1)N(C)C (configuration not stated),8.9µM*,-7,1%,-19%,?,-7
COc1cccc(-c2nnc(NC(=O)CCS(=O)(=O)c3ccc(C)cc3)o2)c1,nt,-16,nt,nt,nt,-4
CN(C)c1nc(C=C(C#N)C#N)c(Cl)n1-c1ccc(F)cc1,14µM*,-21,-2%,-3%,-3%,-3
O=C(Nc1ccc2c(c1)OCCO2)c1ccccn1,7.1µM*,-3,4%,-4%,14µM*,nt
CCCCNC(=S)NCc1ccc2[nH]c(C)cc2c1,10µM*,-3,0%,3%,?,-3
CC(=O)c1ccc(S(=O)(=O)N2CCN(C(C)C(=O)N(C)Cc3ccccc3)CC2)cc1 (configuration not stated),nt,3,nt,nt,nt,nt
CCn1c2ccccc2c2cc(/C=N/NC(=O)c3ccncc3)ccc21,8.9µM*,-11,?,6%,?,-15
Cc1ccc2c(c1)c1c(n2CC(O)Cn2c(C)nc3ccccc32)CCCC1 (configuration not stated),1.6µM*,2,-2%,-12%,-24%,-28
CC(/C=C/c1ccccc1F)=N\NC(=O)c1ccc(Cl)cc1,12%,7,-3%,2%,-11%,-5
Cc1ccc(N(CC(=O)N2CCN(c3ccccc3F)CC2)S(=O)(=O)c2c(C)noc2C)cc1,-1%,4,-1%,nt,2%,4
CC1CC(CC(=O)NC(=S)Nc2ccccc2Cl)C(=O)O1 (configuration not stated),-25%,12,-7%,-2%,-16%[10 µM],nt
COc1ccc2[nH]cc(CCNc3nc(-c4ccccc4CN(C)C)nc4ccccc34)c2c1,19%,nt,nt,nt,-9%,nt
CCc1ccccc1NC(=S)NCCSc1ccc(Cl)cc1,1.1µM*,-8,-7%,-4%,7.1µM*,-2
CN1CCN(NC(=O)NC2CCCCC2)CC1,-6%,-14,-7%,nt,1%,3
C=CCn1c(-c2csc(-c3ccccc3)n2)n[nH]c1=S,4µM*,3,45%,-4%,0.71µM*,-3
C[C@H](NC(=O)COc1ccccc1)C(=O)OCC(=O)c1cc2ccccc2o1,nt,9,nt,nt,nt,21
Cn1ccnc1C1CCCCN1Cc1nc(-c2ccc(Cl)cc2)no1 (configuration not stated),10µM*,0,0%,3%,?,-2
Cc1cc(/C=C(\C#N)C(=O)NCc2ccco2)c(C)n1-c1ccc(C(=O)O)cc1,-5%,-7,22%,5%,-7%,-3
CC(=O)N(C1CC(C)C(C#N)(C#N)C1(C#N)C#N)N(C)C (configuration not stated),7.9µM*,?,2%,4%,-4%[10 µM],2
